Results reported in PubChem BioAssay (EPA / NIEHS).
The source made the active and inactive calls. Rule for the calls: active = hit-call score of the fitted dose curve at least 0.9, where 1 is the maximum; inactive = score below 0.9.

Experiments:
Details in all cases: mRNA level, 48 h; actives raise or lower the signal
[1] = read-out: Cytochrome P450 (CYP24A1), CYP24A1 (gene 1591); test: LTEA_HepaRG_CYP24A1: Life Technologies and Expression Analysis (LTEA) Assay for Cytochrome P450 (CYP24A1) using HepaRG (AID 2283478)
Method in brief: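 qRT-PCR read-out: CYP24A1 transcript levels normalized to three housekeeping genes, bidirectional curve fits against 0.5% DMSO baseline. Human HepaRG cells treated 48 h with chemicals at eight concentrations from 100 uM in half-log steps.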

[2] = read-out: Cytochrome P450 (CYP1A2), CYP1A2 (gene 1544); test: LTEA_HepaRG_CYP1A2: Life Technologies and Expression Analysis (LTEA) Assay for Cytochrome P450 (CYP1A2) using HepaRG (AID 2283479)
Method in brief: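 HepaRG, 48 h exposure, top 100 uM, half-log 8-pt, 0.5% DMSO vehicle, duplicates. Readout: TaqMan qRT-PCR of CYP1A2 mRNA, housekeeping-normalized (ACTB/GAPDH/POLR2A). Gain/loss fit relative to DMSO baseline.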

[3] = read-out: cysteine-aspartic acid protease (CASP8), CASP8 (gene 841); test: LTEA_HepaRG_CASP8: Life Technologies and Expression Analysis (LTEA) Assay for cysteine-aspartic acid protease (CASP8) using HepaRG (AID 2283480)
Method in brief: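 qRT-PCR readout of CASP8 mRNA, normalized to three housekeeping genes, after 48 h chemical exposure of HepaRG cells; 8-point half-log series, top 100 uM, 0.5% DMSO vehicle. Bidirectional curve fitting against DMSO baseline.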

[4] = read-out: Cytochrome P450 (CYP2B6), CYP2B6 (gene 1555); test: LTEA_HepaRG_CYP2B6: Life Technologies and Expression Analysis (LTEA) Assay for Cytochrome P450 (CYP2B6) using HepaRG (AID 2283481)
Method in brief: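 Read-out is CYP2B6 mRNA by TaqMan qRT-PCR, normalized to three housekeeping genes and fitted bidirectionally against 0.5% DMSO baseline. Human HepaRG cells received test chemicals for 48 h, top concentration 100 uM, half-log dilutions.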

[5] = read-out: Cytochrome P450 2C19 (Homo sapiens) (UniProt P33261); test: LTEA_HepaRG_CYP2C19: Life Technologies and Expression Analysis (LTEA) Assay for CYP2C19 using HepaRG (AID 2283482)
Method in brief: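 HepaRG, 48 h chemical exposure, 8-pt half-log series from 100 uM in 0.5% DMSO, duplicates. Readout: CYP2C19 mRNA by TaqMan qRT-PCR, housekeeping-normalized. Bidirectional fit vs DMSO baseline; phenobarbital 1mM as induction control.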

CYP2C8 (gene 1558) = test: LTEA_HepaRG_CYP2C8: Life Technologies and Expression Analysis (LTEA) Assay for CYP2C8 using HepaRG (AID 2283483)
Method in brief: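 HepaRG (human liver line), 48 h chemical exposure, 8-pt half-log series from 100 uM, 0.5% DMSO vehicle. Readout: CYP2C8 transcript by qRT-PCR, housekeeping-normalized. Bidirectional fit vs DMSO baseline.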

CYP2C9 (gene 1559) = test: LTEA_HepaRG_CYP2C9: Life Technologies and Expression Analysis (LTEA) Assay for CYP2C9 using HepaRG (AID 2283484)
Method in brief: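 HepaRG, 48 h dosing, 8-pt half-log series, top 100 uM, 0.5% DMSO vehicle. Read-out: CYP2C9 transcript by TaqMan qRT-PCR, housekeeping-normalized (ACTB/GAPDH/POLR2A). Gain or loss fitted vs DMSO baseline.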

CYP2E1 (gene 1571) = test: LTEA_HepaRG_CYP2E1: Life Technologies and Expression Analysis (LTEA) Assay for CYP2E1 using HepaRG (AID 2283485)
Method in brief: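 CYP2E1 transcript was measured by TaqMan qRT-PCR in human HepaRG cultures after 48 h chemical exposure (top 100 uM, half-log steps, 0.5% DMSO vehicle). Housekeeping-gene normalization; gain or loss fitted relative to DMSO baseline.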

CYP4A11 (gene 1579) = test: LTEA_HepaRG_CYP4A11: Life Technologies and Expression Analysis (LTEA) Assay for CYP4A11 using HepaRG (AID 2283486)
Method in brief: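 CYP4A11 transcript levels were quantified by TaqMan qRT-PCR after HepaRG human liver cells were treated for 48 hours with test chemicals (top 100 uM, half-log dilutions, 0.5% DMSO). Gain or loss of signal was fitted relative to DMSO.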

[6] = read-out: Cytochrome P450 3A4 (Homo sapiens) (UniProt P08684); test: LTEA_HepaRG_CYP3A4: Life Technologies and Expression Analysis (LTEA) Assay for CYP3A4 using HepaRG (AID 2283487)
Method in brief: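 Differentiated HepaRG cells, plated 48 h, then dosed 48 h in serum-free induction medium with 0.5% DMSO, 8 half-log concentrations up to 100 uM, duplicate. CYP3A4 mRNA by qRT-PCR, normalized to ACTB/GAPDH/POLR2A; bidirectional fit versus DMSO.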

[7] = read-out: Pro-epidermal growth factor (Homo sapiens) (UniProt P01133); test: LTEA_HepaRG_EGF: Life Technologies and Expression Analysis (LTEA) Assay for Epidermal growth factor (EGF) using HepaRG (AID 2283489)
Method in brief: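 qRT-PCR readout of EGF transcript after 48 h chemical exposure of HepaRG cells; eight concentrations from 100 uM down in half-log steps, duplicate wells, 0.5% DMSO vehicle. Bidirectional curve fitting against DMSO baseline.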

[8] = read-out: Ezrin (EZR), EZR (gene 7430); test: LTEA_HepaRG_EZR: Life Technologies and Expression Analysis (LTEA) Assay for Ezrin (EZR) using HepaRG (AID 2283491)
Method in brief: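 EZR transcript levels came from Fluidigm qRT-PCR and were normalized to three housekeeping genes after 48 h chemical exposure of HepaRG cells. Dosing used an 8-point half-log series with a 100 uM top concentration in 0.5% DMSO, tested in duplicate; both directions were fitted versus vehicle.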

[9] = read-out: Cytochrome P450 3A7 (Homo sapiens) (UniProt P24462); test: LTEA_HepaRG_CYP3A7: Life Technologies and Expression Analysis (LTEA) Assay for CYP3A7 using HepaRG (AID 2283492)
Method in brief: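 CYP3A7 transcript levels were read by TaqMan qRT-PCR on Fluidigm arrays after 48 h chemical exposure of human HepaRG cells, with housekeeping-gene normalisation. Eight half-log concentrations up to 100 uM in 0.5% DMSO were tested in duplicate.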

CYP3A5 (gene 1577) = test: LTEA_HepaRG_CYP3A5: Life Technologies and Expression Analysis (LTEA) Assay for CYP3A5 using HepaRG (AID 2283493)
Method in brief: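 qRT-PCR read-out: CYP3A5 transcript in HepaRG lysates, housekeeping-normalized (ACTB/GAPDH/POLR2A), fitted bidirectionally against 0.5% DMSO baseline. Exposure 48 h, eight half-log concentrations up to 100 uM, duplicates.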

[10] = read-out: Cytochrome P450 4A22 (Homo sapiens) (UniProt Q5TCH4); test: LTEA_HepaRG_CYP4A22: Life Technologies and Expression Analysis (LTEA) Assay for Cytochrome P450 4A22 (CYP4A22) using HepaRG (AID 2283495)
Method in brief: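 HepaRG, 48 h post-plating -> serum-free induction medium; dosed 48 h, duplicate, 8 conc. (100 uM top, half-log), 0.5% DMSO. Readout: CYP4A22 mRNA by qRT-PCR, ACTB/GAPDH/POLR2A normalization; gain/loss fit relative to DMSO.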

[11] = read-out: Glutathione S-Transferase (GSTA2), GSTA2 (gene 2939); test: LTEA_HepaRG_GSTA2: Life Technologies and Expression Analysis (LTEA) Assay for Glutathione S-Transferase (GSTA2) using HepaRG (AID 2283497)
Method in brief: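 qRT-PCR readout of GSTA2 transcript, normalized to three housekeeping genes, fitted bidirectionally against 0.5% DMSO baseline. Differentiated HepaRG cells received compound for 48 h at 8 concentrations (top 100 uM, half-log steps).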

[12] = read-out: DNA damage-inducible transcript 3 (DDIT3), DDIT3 (gene 1649); test: LTEA_HepaRG_DDIT3: Life Technologies and Expression Analysis (LTEA) Assay for DNA damage-inducible transcript 3 (DDIT3) using HepaRG (AID 2283488)
Method in brief: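 qRT-PCR readout (Fluidigm TaqMan), housekeeping-normalized to ACTB, GAPDH, POLR2A. HepaRG cells, 48 h exposure, 8-point half-log series from 100 uM in 0.5% DMSO, duplicates. Gain or loss of signal fitted against DMSO baseline.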

[13] = read-out: Fatty Acid-Binding Protein 1 (FABP1), FABP1 (gene 2168); test: LTEA_HepaRG_FABP1: Life Technologies and Expression Analysis (LTEA) Assay for Fatty Acid-Binding Protein 1 (FABP1) using HepaRG (AID 2283494)
Method in brief: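 qRT-PCR readout of FABP1 transcript (normalized to three housekeeping genes) after 48 h chemical exposure of HepaRG cells; eight concentrations, half-log steps, max 100 uM, 0.5% DMSO vehicle; gain or loss fitted relative to DMSO baseline.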

[14] = read-out: Early growth response protein 1 (EGR1) transcription factor, EGR1 (gene 1958); test: LTEA_HepaRG_EGR1: Life Technologies and Expression Analysis (LTEA) Assay for Early growth response protein 1 (EGR1) transcription factor using HepaRG (AID 2283490)
Method in brief: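 HepaRG, 48 h exposure, 8-pt half-log series from 100 uM, 0.5% DMSO vehicle; EGR1 transcript by TaqMan qRT-PCR (Fluidigm array), housekeeping-normalized; bidirectional fit relative to DMSO baseline.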

[15] = read-out: Cytochrome P450 7A1 (Homo sapiens) (UniProt P22680); test: LTEA_HepaRG_CYP7A1: Life Technologies and Expression Analysis (LTEA) Assay for Cytochrome P450 7A1 (CYP7A1) using HepaRG (AID 2283496)
Method in brief: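 Using 0.5% DMSO as vehicle and baseline, chemicals were tested in duplicate over an 8-point range from 100 uM on HepaRG cells for 48 h; qRT-PCR signals were normalised to ACTB, GAPDH and POLR2A.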

Measured: AC50

Sequence of Cytochrome P450 3A7 (Homo sapiens) (P24462 whole entry, looked up): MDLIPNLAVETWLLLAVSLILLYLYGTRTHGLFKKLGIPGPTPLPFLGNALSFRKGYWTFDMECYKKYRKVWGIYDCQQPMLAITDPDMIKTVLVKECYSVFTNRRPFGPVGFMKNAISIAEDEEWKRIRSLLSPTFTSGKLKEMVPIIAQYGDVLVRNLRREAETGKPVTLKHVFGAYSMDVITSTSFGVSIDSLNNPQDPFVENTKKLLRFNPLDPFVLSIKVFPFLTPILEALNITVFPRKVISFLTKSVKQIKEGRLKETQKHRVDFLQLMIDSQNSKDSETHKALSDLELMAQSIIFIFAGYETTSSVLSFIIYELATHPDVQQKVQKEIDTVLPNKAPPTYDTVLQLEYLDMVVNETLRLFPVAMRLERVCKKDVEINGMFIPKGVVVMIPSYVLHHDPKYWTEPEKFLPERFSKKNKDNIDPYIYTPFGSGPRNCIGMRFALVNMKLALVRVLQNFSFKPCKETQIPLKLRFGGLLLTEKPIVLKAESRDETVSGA
Sequence of Cytochrome P450 2C19 (Homo sapiens) (P33261 whole entry, looked up): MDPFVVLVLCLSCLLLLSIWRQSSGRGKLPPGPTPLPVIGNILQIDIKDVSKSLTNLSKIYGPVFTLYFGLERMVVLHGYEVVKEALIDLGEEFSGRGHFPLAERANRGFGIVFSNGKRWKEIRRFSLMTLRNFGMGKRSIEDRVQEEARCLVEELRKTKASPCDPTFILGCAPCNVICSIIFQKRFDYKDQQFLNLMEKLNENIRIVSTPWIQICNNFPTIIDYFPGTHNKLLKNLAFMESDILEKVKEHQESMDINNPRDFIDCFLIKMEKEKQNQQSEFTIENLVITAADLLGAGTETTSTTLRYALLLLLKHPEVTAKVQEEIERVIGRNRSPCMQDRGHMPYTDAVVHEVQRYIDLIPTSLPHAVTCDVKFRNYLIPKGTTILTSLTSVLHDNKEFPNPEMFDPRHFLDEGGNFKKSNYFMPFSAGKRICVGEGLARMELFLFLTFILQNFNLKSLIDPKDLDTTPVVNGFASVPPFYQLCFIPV
Sequence of Cytochrome P450 3A4 (Homo sapiens) (P08684 whole entry, looked up): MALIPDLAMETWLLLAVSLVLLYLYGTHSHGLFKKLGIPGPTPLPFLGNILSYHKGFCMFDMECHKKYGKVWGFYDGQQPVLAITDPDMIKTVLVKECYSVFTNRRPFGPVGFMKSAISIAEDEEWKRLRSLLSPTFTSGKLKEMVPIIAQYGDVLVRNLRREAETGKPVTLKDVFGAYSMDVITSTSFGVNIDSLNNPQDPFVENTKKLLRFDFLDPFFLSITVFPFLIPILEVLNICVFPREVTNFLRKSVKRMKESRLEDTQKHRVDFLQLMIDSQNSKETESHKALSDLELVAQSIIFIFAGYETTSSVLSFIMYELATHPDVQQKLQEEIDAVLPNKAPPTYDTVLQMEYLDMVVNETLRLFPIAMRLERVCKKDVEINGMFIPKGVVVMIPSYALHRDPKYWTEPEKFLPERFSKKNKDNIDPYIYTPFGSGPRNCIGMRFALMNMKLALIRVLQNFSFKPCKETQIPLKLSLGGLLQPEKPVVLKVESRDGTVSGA

O=C(O)Cc1cc(I)c(Oc2cc(I)c(O)c(I)c2)c(I)c1
active: [2] 0.0864 µM | [3] 56.7 µM | [4] 55.3 µM | [5] 62.7 µM | CYP2C8 (gene 1558) 61.5 µM | CYP2C9 (gene 1559) 53.8 µM | CYP2E1 (gene 1571) 6.65 µM | CYP4A11 (gene 1579) 53.2 µM | [6] 50.7 µM | [7] 57.3 µM | [9] 45.4 µM | CYP3A5 (gene 1577) 26.7 µM | [10] 54.5 µM | [11] 56.7 µM
inactive: [1] | [8]

CC#C[C@]1(O)CC[C@H]2[C@@H]3CCC4=CC(=O)CCC4=C3[C@@H](c3ccc(N(C)C)cc3)C[C@@]21C
inactive: [1] | CYP3A5 (gene 1577)
active: [2] 26.4 µM | [3] 27.6 µM | [4] 34 µM | [5] 33 µM | CYP2C8 (gene 1558) 28 µM | CYP2C9 (gene 1559) 50 µM | CYP2E1 (gene 1571) 19.6 µM | CYP4A11 (gene 1579) 23.9 µM | [7] 4.48 µM | [8] 50 µM | [10] 24.2 µM | [11] 71.5 µM

Cc1cc(C)c(O)c(C)c1
active: [5] 9.18 µM | CYP2C8 (gene 1558) 5.03 µM | CYP2C9 (gene 1559) 6.31 µM | CYP2E1 (gene 1571) 13.4 µM | [6] 13.7 µM | [9] 7.49 µM
not listed: [4] | [14] | [15]
inactive: all other assays above

OCCC(F)(F)C(F)(F)C(F)(F)C(F)(F)C(F)(F)C(F)(F)F
not listed: [13] | [14] | [15]
inactive: all other assays above

N#C[C@@H]1CC(F)(F)CN1C(=O)CNC1CC2CCC(C1)N2c1ncccn1 (stereo not given in full)
active: [2] 64.4 µM | [5] 69 µM | [6] 50 µM
not listed: [4] | [13]
inactive: all other assays above

CCCCCCCCCCCCCCCS(=O)(=O)Oc1ccccc1
active: [2] 5.56 µM | [5] 8.59 µM | CYP2C8 (gene 1558) 7.61 µM | CYP2E1 (gene 1571) 14.1 µM | [6] 9.56 µM | [9] 8.39 µM
not listed: [4] | [14]
inactive: all other assays above

CCCCCCCCOC(=O)CCCCCCCCC(=O)OCCCCCCCC
active: [2] 29.9 µM
not listed: [13] | [15]
inactive: all other assays above

CCC(C)(C)C1CCC(O)CC1 (stereo not given)
not listed: [4] | [13]
inactive: all other assays above

COCC(C)OCC(C)O (stereo not given)
not listed: [12] | [14] | [15]
inactive: all other assays above

CCCCCCCCCCCCc1ccccc1S(=O)(=O)O
inactive: [1] | [3] | [14] | [8] | CYP3A5 (gene 1577)
active: [2] 84.6 µM | [4] 84.5 µM | [5] 87.3 µM | CYP2C8 (gene 1558) 82.3 µM | CYP2C9 (gene 1559) 83.3 µM | CYP2E1 (gene 1571) 78.3 µM | CYP4A11 (gene 1579) 80.7 µM | [6] 89.6 µM | [7] 50 µM | [9] 88 µM | [10] 79.6 µM | [11] 80.3 µM

CC(O)CO (stereo not given)
not listed: [4] | [14]
inactive: all other assays above

c1ccc2c(c1)Cc1ccccc1-2
active: [4] 31.9 µM
not listed: [12] | [13] | [15]
inactive: all other assays above

CCCCCCCCCCCCN1CCCC1=O
not listed: [13]
inactive: all other assays above

CC(C)CCCCCCOC(=O)CCCCC(=O)OCCCCCCC(C)C
active: [2] 50 µM | [4] 31.8 µM
not listed: [12] | [13] | [14] | [15]
inactive: all other assays above
